Among the data in a collection of fitness landscapes (doi:10.1126/science.1257360) are enrichment ratio values, retold here.

The full ranking holds about 140,000 sequences; the median of “enrichment ratio after two sorts for PhoP signalling” is about 0, and the highest 2% start at about 11. The sample holds the highest values, similar sequences and a random draw of the others, so the mix is not that of the screen.

First the molecules themselves.
B1: PhoQ; a variant is named by its letters at X, in order, P23837 (parent)
chain: MKKLLRLFFPLSLRVRFLLATAAVVLVLSLAYGMVALIGYSVSFDKTTFRLLRGESNLFYTLAKWENNKLHVELPENIDKQSPTMTLIYDENGQLLWAQRDVPWLMKMIQPDWLKSNGFHEIEADVNDTSLLLSGDHSIQQQLQEVREDDDDAEMTHSVAVNVYPATSRMPKLTIVVVDTIPVELKSSYMVWSWFIYVLSANLLLVIPLLWVAAWWSLRPIEALAKEVRELEEHNRELLNPATTRELTSLVRNLNRLLKSERERYDKYRTTLTDLTHSLKTPLXXLQXXLRSLRSEKMSVSDAEPVMLEQISRISQQIGYYLHRASMRGGTLLSRELHPVAPLLDNLTSALNKVYQRKGVNISLDISPEISFVGEQNDFVEVMGNVLDNACKYCLEFVEISARQTDEHLYIVVEDDGPGIPLSKREVIFDRGQRVDTLRPGQGVGLAVAREITEQYEGKIVAGESMLGGARMEVIFGRQHSAPKDE

This assay covers variants of B1. In words: enrichment ratio after two sorts for PhoP signalling (ratio (wild type AVST 3.29)); higher = more functional. To be noted: with PhoP (E. coli).
Turning to HQRH, the enrichment ratio is at most 0.25.
With GEDN, the enrichment ratio was at most 0.25.
In the case of YNEG, the enrichment ratio was at most 0.25.
Regarding KEMR, the enrichment ratio is at most 0.25.
WIRK: the enrichment ratio was at most 0.25.
On to EEFA, for which the enrichment ratio is at most 0.25.
Turning to YYMT, the enrichment ratio is at most 0.25.
Turning to TQCW, the enrichment ratio stood at 0.964.
The same measure for PSYG: at most 0.25; for EPIL: at most 0.25; for ISMM: 5.78.
Consider KAMM, for which the enrichment ratio was at most 0.25.
With LLMM, the enrichment ratio was at most 0.25.
For LAMM, the enrichment ratio was found to be 14.3.
Consider IAMM, for which the enrichment ratio stood at 13.5.
For LTMM, the enrichment ratio was determined as 2.28.
MTSV: the enrichment ratio is 0.634.
Turning to AESV, the enrichment ratio came to 14.8.
The same measure for TESV: 26.1; for ARSV: at most 0.25.
For QRSV, the enrichment ratio is at most 0.25.
The same measure for MKSV: at most 0.25; for MESV: 24.5.
With MDSV, the enrichment ratio is at most 0.25.
Take NESV: the enrichment ratio was at most 0.25.
The same measure for QPSV: at most 0.25; for AHSV: at most 0.25; for QESV: 29.9.
In the case of IESV, the enrichment ratio was at most 0.25.
The same measure for IVVM: at most 0.25; for GAFT: at most 0.25.
With TQPA the figure was at most 0.25; with WQTI, at most 0.25.
In the case of MSAY, the enrichment ratio came out at 7.95.
With NSEQ, the enrichment ratio is at most 0.25.
Regarding IQME, the enrichment ratio is at most 0.25.
The same measure for TQMY: 12.5; for NQMY: at most 0.25; for TQME: 17.2.
As to WQME, the enrichment ratio is at most 0.25.
With FQMY the figure was at most 0.25; with KHFI, at most 0.25; with MHHY, at most 0.25.
As for RLFV, the enrichment ratio was at most 0.25.
With AWVF, the enrichment ratio was at most 0.25.
As for ACVF, the enrichment ratio came out at 11.9.
In the case of ACHF, the enrichment ratio is at most 0.25.
Regarding ALVF, the enrichment ratio amounted to 0.451.
With ATVF, the enrichment ratio is 16.1.
Take YTVF: the enrichment ratio was 0.29.
On to LWTN, for which the enrichment ratio was at most 0.25.
With FKQC the figure was at most 0.25.
In the case of IVWE, the enrichment ratio was at most 0.25.
For GEIS, the enrichment ratio is 20.8.
Consider GGIY, for which the enrichment ratio worked out at 2.45.
For the variant GEIV, the enrichment ratio came out at 8.51.
As to GERC, the enrichment ratio is at most 0.25.
Consider GNIY, for which the enrichment ratio is at most 0.25.
Turning to GEIC, the enrichment ratio was 45.3.
Consider GEFC, for which the enrichment ratio is at most 0.25.
For GNIS, the enrichment ratio is 5.86.
With GEIY the figure was 23; with IKLA, at most 0.25; with LNNT, at most 0.25.
The same measure for FNGW: at most 0.25; for YVPF: at most 0.25; for LTCT: at most 0.25.
As to FKRE, the enrichment ratio is at most 0.25.
Turning to TTCA, the enrichment ratio was 9.39.
As to LPWS, the enrichment ratio is at most 0.25.
Regarding GDTH, the enrichment ratio was at most 0.25.
The same measure for LVNA: at most 0.25; for HQNP: at most 0.25; for ANKA: at most 0.25.
Turning to AKAT, the enrichment ratio amounted to 3.68.
With AQMT the figure was 23.8.
With ANKK the figure was at most 0.25.
In the case of AKMT, the enrichment ratio turned out to be 52.1.
For ANMT, the enrichment ratio came to 12.2.
MEMT: the enrichment ratio was at most 0.25.
The same measure for AQMI: at most 0.25; for KKAT: at most 0.25.
For the variant AIAT, the enrichment ratio was 19.3.
With TKMT, the enrichment ratio was found to be 6.64.
On to NQMT, for which the enrichment ratio is at most 0.25.
The same measure for FGIN: at most 0.25; for RFYE: at most 0.25.
On to FYWY, for which the enrichment ratio is at most 0.25.
On to ITNK, for which the enrichment ratio is at most 0.25.
With QYEG the figure was at most 0.25; with HPNG, at most 0.25; with WHVS, at most 0.25.
With TMMI, the enrichment ratio worked out at 0.351.
WHFQ: the enrichment ratio worked out at 1.98.
For the variant DQQP, the enrichment ratio is at most 0.25.
For FHPL, the enrichment ratio was at most 0.25.
Regarding LVAW, the enrichment ratio was determined as 0.304.
In the case of AIAR, the enrichment ratio was determined as 19.7.
For ATMT, the enrichment ratio was at most 0.25.
In the case of AKAR, the enrichment ratio is at most 0.25.
Turning to AIMT, the enrichment ratio was 22.8.
For VHMT, the enrichment ratio was at most 0.25.
With KKAR the figure was at most 0.25; with SVWQ, at most 0.25.
Regarding KVQS, the enrichment ratio was at most 0.25.
With MAFM, the enrichment ratio was determined as 14.7.
As for NAFM, the enrichment ratio was at most 0.25.
As to GTFM, the enrichment ratio was at most 0.25.
Take YTFM: the enrichment ratio is at most 0.25.
As to MIGM, the enrichment ratio came to 2.52.
For the variant MTFM, the enrichment ratio stood at 17.1.
Consider KAFM, for which the enrichment ratio is at most 0.25.
Take MIFM: the enrichment ratio came to 15.8.
Take MKFM: the enrichment ratio is at most 0.25.
Consider DKSF, for which the enrichment ratio is at most 0.25.
With TGQA the figure was 3.89; with FELW, at most 0.25; with SMIV, at most 0.25.
The same measure for SMQH: 14.9; for SMWH: at most 0.25.
With SMMN the figure was 19.5; with SMKH, at most 0.25; with SMMH, 15.6.
For the variant SMGH, the enrichment ratio stood at 1.91.
For the variant SMNL, the enrichment ratio came to 2.56.
The same measure for SMPV: at most 0.25.
Take SMTH: the enrichment ratio is 4.57.
The same measure for SMQN: at most 0.25; for SMMV: 17.9.
Take NSPY: the enrichment ratio is at most 0.25.
As to PHRW, the enrichment ratio was at most 0.25.
NLYI: the enrichment ratio is at most 0.25.
As to HIPQ, the enrichment ratio is at most 0.25.
SEHH: the enrichment ratio was at most 0.25.
With NIQH the figure was at most 0.25; with NTWT, at most 0.25; with PEAN, at most 0.25.
As for VIAY, the enrichment ratio was at most 0.25.
Take PFVI: the enrichment ratio was at most 0.25.
GNDM: the enrichment ratio was at most 0.25.
With GENQ the figure was at most 0.25; with DMMC, at most 0.25; with SMFC, at most 0.25.
The same measure for SMMW: at most 0.25.
In the case of SMMI, the enrichment ratio was 5.18.
Turning to SMMC, the enrichment ratio was 16.1.
As to SMMS, the enrichment ratio was determined as 14.6.
For DVQM, the enrichment ratio was at most 0.25.
On to PNYR, for which the enrichment ratio was at most 0.25.
For AGHK, the enrichment ratio is at most 0.25.
Turning to HLLG, the enrichment ratio was at most 0.25.
Take ADLT: the enrichment ratio came out at 11.3.
ADLI: the enrichment ratio was 16.8.
Consider AHLI, for which the enrichment ratio was 4.17.
For TDLI, the enrichment ratio was found to be 16.1.
Consider ADLA, for which the enrichment ratio turned out to be 0.619.
Take FDLI: the enrichment ratio was at most 0.25.
Turning to AALI, the enrichment ratio came to 11.9.
AILT: the enrichment ratio came to 6.15.
As to AILI, the enrichment ratio was determined as 1.77.
Consider AADK, for which the enrichment ratio was at most 0.25.
As for KDLI, the enrichment ratio was at most 0.25.
In the case of APLI, the enrichment ratio was 0.336.
WYQF: the enrichment ratio is at most 0.25.
Turning to EELG, the enrichment ratio was at most 0.25.
On to IKSA, for which the enrichment ratio was at most 0.25.
With AVVT the figure was 0.37; with QMRR, at most 0.25; with ILWV, at most 0.25.
Turning to GWVK, the enrichment ratio is at most 0.25.
Turning to ANDK, the enrichment ratio was at most 0.25.
The same measure for AYLI: 0.332; for ANLI: 23.1; for PDDN: at most 0.25.
Take VNIK: the enrichment ratio is at most 0.25.
Take TWLY: the enrichment ratio was at most 0.25.
The same measure for IICF: 0.792.
For TICV, the enrichment ratio is 6.14.
For TICA, the enrichment ratio is 12.3.
Turning to TICE, the enrichment ratio was at most 0.25.
The same measure for TICI: 2.26; for TICL: 1.53.
For the variant TICS, the enrichment ratio is 13.
Regarding IKEC, the enrichment ratio was at most 0.25.
With LHYP the figure was at most 0.25.
As to KVDK, the enrichment ratio was at most 0.25.
Turning to TNCA, the enrichment ratio was 8.8.
For GISC, the enrichment ratio was 11.8.
With TNSR the figure was at most 0.25; with MNSC, at most 0.25; with TNSI, 15.8.
For the variant TNSS, the enrichment ratio was 13.1.
Turning to LNSS, the enrichment ratio was at most 0.25.
GIFC: the enrichment ratio was at most 0.25.
The same measure for TNSK: at most 0.25.
As for TNSC, the enrichment ratio stood at 17.3.
Regarding MNSS, the enrichment ratio amounted to 0.46.
Turning to GITC, the enrichment ratio was found to be 8.58.
